Assay results as given in PubChem BioAssay (NCATS).
Where “and” joins values, the source holds several entries; their conditions need not be identical. Equal entries are not always repeated. Results filed as inconclusive are left out. Calls of active or inactive are those of the source. Unless noted, calls follow the shape of the dose curve; as a rule, active = well fitted curve in the direction sought with a large enough effect; inconclusive = small, poorly fitted or top-dose-only effect, or another doubt; inactive = no such curve, though single readings can be large; an effect the other way counts as inactive or inconclusive.

Tests used:
[1] = target: Cellular tumor antigen p53 (Homo sapiens) (UniProt P04637); assay: Primary qHTS for small molecule compounds that upregulate eGFP-tagged delta133p53alpha (in N-terminal) cells. (AID 2060322); details: NCI-H358 eGFP-delta133p53alpha fluorescence, 24 h; activation: hits give high values;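 also: cells pre-induced with doxycycline then dosed without doxycycline; series mostly up to about 56 µM; 0% = DMSO vehicle and 100% = reference activator; nearly all actives have a fitted effect of over 75% in size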
Chain of Cellular tumor antigen p53 (Homo sapiens) (P04637 whole entry, looked up): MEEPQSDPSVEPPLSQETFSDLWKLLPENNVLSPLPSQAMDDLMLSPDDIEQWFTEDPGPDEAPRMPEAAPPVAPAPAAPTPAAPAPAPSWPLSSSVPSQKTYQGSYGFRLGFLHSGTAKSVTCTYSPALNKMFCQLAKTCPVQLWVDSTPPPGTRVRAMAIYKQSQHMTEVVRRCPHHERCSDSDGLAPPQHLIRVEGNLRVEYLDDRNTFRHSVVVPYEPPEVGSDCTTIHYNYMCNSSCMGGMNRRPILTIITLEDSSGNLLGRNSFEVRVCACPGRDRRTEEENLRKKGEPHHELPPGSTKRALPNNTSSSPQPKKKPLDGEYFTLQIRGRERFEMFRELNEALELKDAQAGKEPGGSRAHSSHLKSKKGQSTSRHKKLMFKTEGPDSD
Procedure, shortened: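 NCI-H358 cells pre-induced 24 h with 10 ng/ml doxycycline for eGFP-delta133p53alpha, plated dox-free and exposed 24 h at 37C to titrated compounds. Fixed, Hoechst-stained; gated GFP peak intensity by laser scanning cytometry, normalized to DMSO (0%) and 57.5 uM 5-azacytidine (100%).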

[2] = target: Cellular tumor antigen p53 (Homo sapiens) (UniProt P04637); assay: Primary qHTS for small molecule compounds that upregulate eGFP-tagged delta133p53alpha (in C-terminal) cells. (AID 2060324);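 also: 0% = DMSO wells and 100% = 57.5 µM 5-azacytidine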
Procedure, shortened: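 Read-out: gated-cell GFP peak intensity (laser scanning cytometer), plate-normalized with DMSO as 0% activity, after 24 h compound exposure at 37C. Cells were C-terminal eGFP-tagged delta133p53alpha NCI-H358, doxycycline-induced (100 ng/ml, 24 h) before plating.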

[3] = target: Aldehyde dehydrogenase, mitochondrial (Homo sapiens) (UniProt P05091); assay: qHTS for Inhibitors of the Aldehyde Dehydrogenase Family (ALDH2) Validation screens (AID 2061302; active = well fitted inhibition curve with a large enough effect; title and protocol of this record describe different tests;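 also: plate controls were DMSO vehicle for no effect and maximal DPI positive control response for full effect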)
[4] = target: Retinaldehyde dehydrogenase 3 (Homo sapiens) (UniProt P47895); assay: qHTS for Inhibitors of the Aldehyde Dehydrogenase Family (ALDH1A3) Validation screen (AID 2061312); also: % is scaled to controls: 0 for no effect and ±100 for the full control effect; nearly all actives have a fitted effect of over 45% in size

NC1=NCC2c3ccccc3Cc3ccccc3N12 (stereo not given)
inactive: activation [1] -14.2% and -12.4% | Potency [2] | Potency [3] | Potency [4]

CC(N)(C(=O)O)c1ccc(C(=O)O)cc1 (stereo not given)
inactive: activation [1] 7.46% | Potency [2] | Potency [3] | Potency [4]

CO[C@@]1(NC(=O)CSCC#N)C(=O)N2C(C(=O)O)=C(CSc3nnnn3C)CS[C@@H]21
inactive: activation [1] 11.9% and 5.62% | Potency [2] | Potency [3] | Potency [4]

C=CCc1ccccc1OCC(O)CNC(C)C (stereo not given)
inactive: activation [1] 2.82% and -28% | Potency [2] | Potency [3] | Potency [4]

Cn1c(=O)c2[nH]c(C3CCCC3)nc2n(C)c1=O
inactive: activation [1] 3.95% | Potency [2] | Potency [3] | Potency [4]

C[N+]1(C)C2CC(OC(=O)[C@H](CO)c3ccccc3)CC1C1OC12 (stereo not given in full)
inactive: activation [1] 4.68% and -6.58% | Potency [2] | Potency [3] | Potency [4]

O=C(O)CCCC[C@@H]1CCSS1
inactive: activation [1] -13.5% | Potency [2] | Potency [3] | Potency [4]

N[C@@H](CCCC(=O)O)C(=O)O
inactive: activation [1] -8.81% | Potency [2] | Potency [3] | Potency [4]

O=C(O)c1ccccc1Nc1ccccc1
inactive: activation [1] -8.85% | Potency [2] | Potency [3] | Potency [4]

CC(=O)Nc1nnc(S(N)(=O)=O)s1
inactive: activation [1] 21.8% and -10.7% | Potency [2] | Potency [3] | Potency [4]

CN1CC(O)C(O)C(O)C1CO (stereo not given)
inactive: activation [1] 9.95% | Potency [2] | Potency [3] | Potency [4]

CC[N+](C)(C)c1cccc(O)c1
inactive: activation [1] 3.57% | Potency [2] | Potency [3] | Potency [4]

CC(C)(C)[C@]1(O)CCN2C[C@H]3c4ccccc4CCc4cccc(c43)[C@@H]2C1
inactive: activation [1] -52.3% and -59.2% | Potency [2] | Potency [3] | Potency [4]

C=CC(C)=C[C@@]1(C)SC(=O)C(C)=C1O
inactive: activation [1] 0.958% | Potency [2] | Potency [3] | Potency [4]

Cc1cc(NC2CCCCC2)nc(-n2nc(C)cc2C)n1
inactive: activation [1] -20.8% | Potency [2] | Potency [3] | Potency [4]

CN/C(=C\[N+](=O)[O-])NCCSCc1ccc(CN(C)C)o1
inactive: activation [1] 7.34% and -15.3% | Potency [2] | Potency [3] | Potency [4]

CCCNC(C)C(=O)Nc1ccccc1C (stereo not given)
inactive: activation [1] -9.21% and 30.8% | Potency [2] | Potency [3] | Potency [4]

COC1(C2=NCCN2)COc2ccccc2O1 (stereo not given)
inactive: activation [1] -0.599% | Potency [2] | Potency [3] | Potency [4]

CCOC(=O)C1=C(C)NC(C)=C(C(=O)OC)C1c1cccc(Cl)c1Cl (stereo not given)
inactive: activation [1] 16.4% and -13.8% | Potency [2] | Potency [3] | Potency [4]

COc1ccc(C(=O)NCc2cccnc2)cc1C(=O)NCc1cccnc1
inactive: activation [1] -12.6% | Potency [2] | Potency [3] | Potency [4]

Nc1ncnc2c1nc(Br)n2C1OC2COP(=O)(O)O[C@@H]2C1O (stereo not given in full)
inactive: activation [1] -6.56% | Potency [2] | Potency [3] | Potency [4]

Fc1cccc(/C=N/N=C/c2cccc(F)c2)c1
inactive: activation [1] -12.5% | Potency [2] | Potency [3] | Potency [4]

O=C(O)c1cc2cc(F)ccc2[nH]1
inactive: activation [1] -70.8% | Potency [2] | Potency [3] | Potency [4]

COc1cc(C(O)CO)ccc1O (stereo not given)
inactive: activation [1] -14% | Potency [2] | Potency [3] | Potency [4]

NCCCCC(=O)O
inactive: activation [1] -27.1% | Potency [2] | Potency [3] | Potency [4]

CCn1nc(C(=O)O)c(=O)c2cc3c(cc21)OCO3
inactive: activation [1] -7.53% and -29.2% | Potency [2] | Potency [3] | Potency [4]

OC[C@H]1O[C@@H](n2cnc3cncnc32)[C@H](O)[C@@H]1O
inactive: activation [1] -14.1% | Potency [2] | Potency [3] | Potency [4]

CN(C)C(=O)Oc1cccc([N+](C)(C)C)c1
inactive: activation [1] -10.7% and -13.7% | Potency [2] | Potency [3] | Potency [4]

C[C@@]1(C2CCCC2)Cc2cc(OCC(=O)O)c(Cl)c(Cl)c2C1=O
inactive: activation [1] 4.66% | Potency [2] | Potency [3] | Potency [4]

CC1(C)CCC(NC(=O)[C@@H](N)CCC(=O)O)CC1
inactive: activation [1] -8.15% | Potency [2] | Potency [3] | Potency [4]

CC(CCc1ccc(O)cc1)NCCc1ccc(O)c(O)c1 (stereo not given)
inactive: activation [1] 23.7% and -15.1% and -3.75% | Potency [2] | Potency [3] | Potency [4]

O=C(c1ccc(Cl)cc1)N1CCN(c2ccc([N+](=O)[O-])c3ncccc23)CC1
inactive: activation [1] -9.46% | Potency [2] | Potency [3] | Potency [4]

CC(C)C[C@H](NC(=O)C1OC1C(=O)O)C(=O)NCCCCN=C(N)N (stereo not given in full)
inactive: activation [1] -1.96% | Potency [2] | Potency [3] | Potency [4]

NC/C=C/C(=O)O
inactive: activation [1] 18.6% and -17.5% | Potency [2] | Potency [3] | Potency [4]

COCCCC/C(=N\OCCN)c1ccc(C(F)(F)F)cc1
inactive: activation [1] -6.69% and 3.07% | Potency [2] | Potency [3] | Potency [4]

Cc1ccc([N+](=O)[O-])cc1S(=O)(=O)N(C)C
inactive: activation [1] -2.98% | Potency [2] | Potency [3] | Potency [4]

C[C@@H](NCCc1ccc(O)cc1)[C@@H](O)c1ccc(O)cc1
inactive: activation [1] -21.6% | Potency [2] | Potency [3] | Potency [4]

O=c1n(CCCN2CCN(c3cccc(Cl)c3)CC2)nc2ccccn12
inactive: activation [1] -7.53% and 33.4% and -0.284% | Potency [2] | Potency [3] | Potency [4]

CC(C)Cn1c(=O)n(C)c(=O)c2[nH]cnc21
inactive: activation [1] -30.3% | Potency [2] | Potency [3] | Potency [4]

C[C@]12CC[C@@H]3c4ccc(O)cc4C[C@@H](CCCCCCCCCS(=O)CCCC(F)(F)C(F)(F)F)[C@H]3[C@@H]1CC[C@@H]2O (stereo not given in full)
inactive: activation [1] 5.86% and -66.3% | Potency [2] | Potency [3] | Potency [4]

Nc1ccc(-c2nc3ccc(-c4nc5ccc(N)cc5[nH]4)cc3[nH]2)cc1
inactive: activation [1] -9.36% | Potency [2] | Potency [3] | Potency [4]

N[C@@H](Cc1cnc[nH]1)C(=O)O
inactive: activation [1] 30.1% | Potency [2] | Potency [3] | Potency [4]

Nc1c2c(nc3ccccc13)CCCC2O (stereo not given)
inactive: activation [1] 7.34% and -16.8% | Potency [2] | Potency [3] | Potency [4]

OC(CN1CCC(Cc2ccc(F)cc2)CC1)c1ccc(Cl)cc1 (stereo not given)
inactive: activation [1] 5.08% and 40.7% | Potency [2] | Potency [3] | Potency [4]

CCCCCCCC/C=C\CCCCCCCC(=O)NCCO
inactive: activation [1] -9.12% | Potency [2] | Potency [3] | Potency [4]

CCCC(CCC)C(=O)OC1CC2CCC(C1)[N+]2(C)C (stereo not given)
inactive: activation [1] -17.7% | Potency [2] | Potency [3] | Potency [4]

CC(C(=O)O)c1ccc(CC2CCCC2=O)cc1 (stereo not given)
inactive: activation [1] -10% and 11.7% | Potency [2] | Potency [3] | Potency [4]

C[N+](C)(C)CCOC(N)=O
inactive: activation [1] -23.4% and -15.4% | Potency [2] | Potency [3] | Potency [4]

CC(=O)OCC1=C(C(=O)O)N2C(=O)[C@@H](NC(=O)Cc3cccs3)[C@H]2SC1
inactive: activation [1] 27.7% and 1.09% | Potency [2] | Potency [3] | Potency [4]

CC(C)C[C@H](NC(=O)[C@H](O)[C@H](N)Cc1ccccc1)C(=O)O
inactive: activation [1] 3.56% | Potency [2] | Potency [3] | Potency [4]

CC(C)NC[C@H](O)COc1ccc(CC(N)=O)cc1
inactive: activation [1] -18.8% | Potency [2] | Potency [3] | Potency [4]

COc1ccc(-c2cc(=O)c3c(O)c(OC)c(OC)cc3o2)cc1O
inactive: activation [1] 37.1% | Potency [2] | Potency [3] | Potency [4]

CCN(Cc1ccncc1)C(=O)C(CO)c1ccccc1 (stereo not given)
inactive: activation [1] 3.95% and 13.2% | Potency [2] | Potency [3] | Potency [4]

COc1cc(CNC(=O)CCCCCCC(C)C)ccc1O
inactive: activation [1] 0.736% | Potency [2] | Potency [3] | Potency [4]

NC(CCCP(=O)(O)O)C(=O)O (stereo not given)
inactive: activation [1] 34.5% | Potency [2] | Potency [3] | Potency [4]

CCCCNC(=O)NS(=O)(=O)c1ccc(C)cc1
inactive: activation [1] -35.6% and -11.9% | Potency [2] | Potency [3] | Potency [4]

NCCS(=O)O
inactive: activation [1] -4.42% | Potency [2] | Potency [3] | Potency [4]

CCCCCCCCCCCCCCCC(=O)OC(CC(=O)O)C[N+](C)(C)C (stereo not given)
inactive: activation [1] -11.1% | Potency [2] | Potency [3] | Potency [4]

CCOC(=O)[C@H](CCc1ccccc1)N[C@@H](C)C(=O)N1[C@H](C(=O)O)C[C@H]2CCCC[C@@H]21
inactive: activation [1] -16.3% | Potency [2] | Potency [3] | Potency [4]

COc1cc(CC(=O)O)ccc1O
inactive: activation [1] -3.12% | Potency [2] | Potency [3] | Potency [4]

CC(C)(C)NC[C@H](O)COc1nsnc1N1CCOCC1
inactive: activation [1] -9.94% | Potency [2] | Potency [3] | Potency [4]

Nc1ncnc2c1ncn2[C@@H]1O[C@H](COP(=O)(O)CP(=O)(O)OP(=O)(O)O)[C@@H](O)[C@H]1O
inactive: activation [1] 7.87% | Potency [2] | Potency [3] | Potency [4]

CN(CC[C@@H](Oc1ccc(C(F)(F)F)cc1)c1ccccc1)CC(=O)O
inactive: activation [1] 2.22% | Potency [2] | Potency [3] | Potency [4]

C[N+](C)(C)CCCCCCCCCC[N+](C)(C)C
inactive: activation [1] -20.9% and 13% | Potency [2] | Potency [3] | Potency [4]

O=C1/C(=C/c2ccsc2)CC/C1=C\c1cccs1
inactive: activation [1] 14.3% | Potency [2] | Potency [3] | Potency [4]
